Lamin A splicing – qHTS Assay for Modulators of Lamin A Splicing | HeLa LMNA splicing GFP/RFP minigene ratio, 48 h | Potency, µM (top dose mostly 46.1 µM), for the others: at the highest dose ratio change, negative = inhibition, most hits filed as inhibitors | 200,000 compounds, 0.01% hits | AID 1487, 2009; active means well fitted inhibition curve with a large enough effect in the signal ratio, with a control signal flat, not every such curve was filed as active; inconclusive means small, poorly fitted or top-dose-only effect, or effect the other way, or a change in a side signal; the % refers to the signal ratio; further: potency means the concentration at half of the fitted maximal effect
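S3 HeLa stable clones carrying a lamin A-EGFP splicing minigene plus DsRed2 were seeded at 600 cells/well in Opti-MEM with 2% FBS, pin-dosed and incubated 48 h at 37°C. Acumen cytometry (488 nm) gave the GFP/RFP total-intensity ratio.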
ALDH1A1 inh – qHTS Assay for Inhibitors of Aldehyde Dehydrogenase 1 (ALDH1A1); Aldehyde dehydrogenase 1A1 (Homo sapiens), P00352; Purified ALDH1A1, NADH fluorescence, propionaldehyde substrate; Potency, µM (highest dose often 75.3 µM), for the others: top-dose activity, negative = inhibition, usual class: inhibitors; 220,000 compounds, 7.3% hits;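 further: potency means the concentration at half of the fitted maximal effect; plate controls were no enzyme wells and a reference inhibitor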
Target sequence (P00352 whole entry, looked up): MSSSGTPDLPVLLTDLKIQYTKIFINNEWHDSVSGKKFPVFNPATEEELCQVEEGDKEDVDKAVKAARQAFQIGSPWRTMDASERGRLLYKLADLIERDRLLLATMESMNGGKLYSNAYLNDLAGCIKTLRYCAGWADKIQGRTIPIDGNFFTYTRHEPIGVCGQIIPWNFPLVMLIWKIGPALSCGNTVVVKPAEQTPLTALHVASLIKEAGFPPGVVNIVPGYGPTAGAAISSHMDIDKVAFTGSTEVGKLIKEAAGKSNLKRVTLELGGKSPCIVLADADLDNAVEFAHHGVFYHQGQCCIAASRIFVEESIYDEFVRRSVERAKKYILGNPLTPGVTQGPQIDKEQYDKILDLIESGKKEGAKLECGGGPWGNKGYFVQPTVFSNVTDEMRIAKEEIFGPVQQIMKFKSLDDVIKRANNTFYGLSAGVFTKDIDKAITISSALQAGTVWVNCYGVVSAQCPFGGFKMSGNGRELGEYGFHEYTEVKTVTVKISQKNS
HPGD block – qHTS Assay for Inhibitors of HPGD (15-Hydroxyprostaglandin Dehydrogenase); 15-hydroxyprostaglandin dehydrogenase [NAD(+)] (Homo sapiens), P15428; purified HPGD, NADH fluorescence kinetic, PGE2 substrate; Potency, µM, inactives show at the top dose activity change, negative = inhibition, actives largely listed as inhibitors; 150,000 compounds, 4.3% hits; AID 894, 2007; further: potency means the concentration at half of the fitted maximal effect
Target sequence (P15428 whole entry, looked up): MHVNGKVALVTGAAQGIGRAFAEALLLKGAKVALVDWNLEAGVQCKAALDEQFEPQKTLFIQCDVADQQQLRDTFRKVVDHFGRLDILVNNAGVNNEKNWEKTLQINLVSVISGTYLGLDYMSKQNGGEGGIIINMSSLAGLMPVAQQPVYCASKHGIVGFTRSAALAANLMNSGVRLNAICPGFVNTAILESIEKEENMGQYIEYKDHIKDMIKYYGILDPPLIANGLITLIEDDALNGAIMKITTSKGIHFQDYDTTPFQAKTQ
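NADH formation kinetics: reaction with 30 uM PGE2 and 1 mM NAD+ (final), 20 nM enzyme, Tris-HCl pH 8 with Tween 20, after 15 min compound preincubation at room temperature. Fluorescence change, last versus first of five reads.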
ALOX12 inhib – qHTS Assay for Inhibitors of 12-hLO (12-human lipoxygenase). purified 12-hLO, xylenol orange hydroperoxide absorbance. Potency, µM (doses to about 57.1 µM), inactives show at the highest dose activity change, negative = inhibition, usual class: inhibitors. 150,000 compounds, 0.12% hits; active means well fitted inhibition curve with a large enough effect; inconclusive means small, poorly fitted or top-dose-only effect; further: potency means the concentration at half of the fitted maximal effect; nearly all actives have a fitted effect of over 55% in size
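150 nM 12hLO, 25 mM Hepes pH 7.0 + 0.01% Triton X-100; cpd preinc 15 min RT; 40 uM arachidonic acid, 30 min RT; Fe-XO 30 min; A573/A405 ratio as read-out.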
PNC inhibitor – High Content Assay for Compounds that inhibit the Assembly of the Perinucleolar Compartment; AID 2417, 2010; activity change (PNC), negative = inhibition, % at 10 µM; 140,000 compounds, 3.1% hits; PC3M PTB-GFP, PNC prevalence imaging, 16 h; active compounds read low;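 active means readout at or below -70, meaning at least 70% loss of cells showing the perinucleolar compartment, a nuclear body marking cancer cells; inconclusive means readout between -30 and a set limit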;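 further: plate controls were DMSO wells for no effect and camptothecin positive control wells for full effect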
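PC3M cells stably expressing PTB-GFP, 750–1000 cells/well, treated 16 h at 37 °C with compound (23 nl of library stock), in duplicate. After paraformaldehyde fixation and Hoechst stain, imaged at 20x; PNC prevalence scored by image analysis.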
Active calls of the source: *; ? = inconclusive; · = not tested or not shown; ! = not active in a repeat; [ ] = remark or other dose. Most compounds without a hit are left out; they make up all but 10% or so of the library. Unless noted, the call rests on the fitted dose curve; in most records, active means well fitted inhibition curve with a large enough effect (not every such curve was filed as active); inconclusive means small, poorly fitted or top-dose-only effect, or another doubt; inactive means no such curve, though single readings can be large or run the other way. Unless noted, on the % scale 0 is the no-effect control and ±100 the full control effect.

SMILES	Lamin A splicing	ALDH1A1 inh	HPGD block	ALOX12 inhib	PNC inhibitor
CCOc1ccc(S(=O)(=O)N2CCN(c3ccccc3)CC2)c2cccnc12	-1.6%	28.2µM*	-27.1%	7.4%	?
CC(=O)c1cc(-c2ccc(F)cc2)n(CCC(=O)Nc2cccc(C)n2)c1C	·	-10.0%	·	·	·
COc1ccccc1CNc1ncnc2ccc(-c3ccc(N(C)C)cc3)cc12	?	?	?	-19.7%	·
O=C(O[C@@H]1OC2COC(=O)c3cc(O)c(O)c(O)c3-c3c(cc(O)c(O)c3O)C(=O)O[C@@H]([C@H]1O)[C@@H]2O)c1cc(O)c(O)c(O)c1	?	-10.0%	1.78µM*	-6.5%	47.6
Cc1nc2cc(C(=O)N3CCc4ccccc43)ccc2n1-c1ccc(F)c(F)c1	-2.4%	?	14.1µM*	5.9%	40.8
O=C(c1ccc2ccccc2c1)N1CCN(c2ccc(C(F)(F)F)cn2)CC1	?	15.8µM*	-21.0%	-6.7%	9.7
O=C1C=C(c2ccccc2)C[C@H](c2cccs2)[C@H]1n1cnc([N+](=O)[O-])c1	-1.4%	?	-0.6%	2.3%	-6.6
CCOc1ccc(NC(=O)CSc2nc3nc(C)c(Cc4ccccc4)c(C)n3n2)cc1	-2.6%[46 µM]	·	·	·	·
Cc1cc2c(=O)n(CC(=O)N3CCN(c4ccccc4)CC3)cnc2s1	8.5%	2.0%	-4.3%	-4.7%	-122.4*
COCCn1c(=O)c(-c2cccs2)nc2cnc(Oc3ccc(OC)cc3)nc21	·	?	?	-4.9%	·
Cc1ccccc1Nc1c(N)c(=O)oc2ccccc12	10.5%	-4.2%	15.8µM*	-6.2%	?
S=c1[nH]nc(C2CCCCC2)n1/N=C/c1ccc(Br)s1	?	-7.7%	5.01µM*	-0.1%	11.4
Cn1c(=O)[nH]c(=O)c2c1nc(Br)n2CCSc1nnnn1-c1ccccc1	-1.2%	-2.9%	-7.3%	-4.7%	-19.0
CCCn1c2ccccc2c2nnc(SC(CC)C(=O)Nc3sc4c(c3C#N)CCCC4)nc21 (configuration not stated)	-6.1%	28.2µM*	-27.0%	1.8%	?
CCOc1ccc(N2C(=O)CC(Sc3nc(CC(C)C)ccc3C#N)C2=O)cc1 (configuration not stated)	0.7%[46 µM]	?	·	·	·
Cc1noc(C)c1-c1cc(N(C)Cc2ccco2)ncn1	27.6%	?	·	·	·
COc1cccc(CNC(=O)CCl)c1	?	7.08µM*	-21.6%	-0.4%	?
COc1cccc(OCc2nc(-c3cccc([N+](=O)[O-])c3)no2)c1	·	-3.3%	·	·	·
COC(=O)c1ccc(C(NC(=O)OCc2ccccc2)/C(C)=C/[C@@H](C)C(=O)NCCO)cc1 (some centres not stated)	·	?	-12.7%	-1.4%	·
O=C1NC(=S)S/C1=C/c1ccc(N2CCOCC2)o1	?	7.8%	7.94µM*	-27.9%	-14.4
COc1cccc(N2CC(NC(=O)CCCc3ccccc3)CC2=O)c1 (configuration not stated)	14.8%[46 µM]	·	·	·	·
COC1OC2COC(c3ccccc3)OC2C(O)C1O (configuration not stated)	·	5.2%	-11.1%	1.2%	·
C=C[C@@](C)(O)CC[C@@H]1[C@@]2(C)CCCC(C)(C)[C@@H]2CC[C@@]1(C)O	·	39.8µM*!	-8.6%	-2.7%	·
O=C(O)CCC(=O)NCc1ccc(F)cc1	2.0%	5.9%	-0.5%	2.3%	17.5
COc1ccc(-n2c(N)c(C(=O)NCc3ccco3)sc2=S)cc1	-7.9%	?	?	-18.1%	35.6
SMILES	Lamin A splicing	ALDH1A1 inh	HPGD block	ALOX12 inhib	PNC inhibitor
CC(C)=CCC/C(C)=C/CO/N=C1/C[C@@H](O)[C@@H](O)[C@@H]2[C@H]3C(=O)N(c4ccc(F)cc4F)C(=O)[C@@H]3CC[C@H]12	·	-10.9%[13.5 µM]	·	·	·
COc1ccc(NC2c3ncccc3C(=O)N2Cc2cccs2)cc1 (configuration not stated)	·	3.16µM*	·	·	·
COc1ccc(CNC(=O)C2CCN(c3nc4ccccc4[nH]3)CC2)c(OC)c1	2.9%[46 µM]	·	·	·	·
O=C(C1CCCCC1)N(CCN1CCN(c2ccccc2CO)CC1)c1ccccn1	·	-2.9%	·	·	·
COC(=O)[C@@H]1CC[C@H](C)[C@@H](c2ccc(C)cc2)N1C(=O)c1ccc(/C=N\O[C@@H](C)CN2CCCc3nc(C)c(C)cc32)cc1	·	10.2%[13.5 µM]	·	·	·
Cc1noc(C)c1CSc1nc2[nH]ncc2c(=O)n1-c1ccccc1	?	1.26µM*	-13.6%	0.5%	-100.0*
COC(=O)c1ccc(CSc2n[nH]c(=S)s2)o1	-2.1%	3.55µM*	?	-2.3%	?
CCCc1n[nH]c2c1/C(=N/O)CC(c1ccccc1)C2 (configuration not stated)	?	5.1%	7.08µM*	1.7%	?
O=C(CSc1ccc(-c2ccccc2)nn1)Nc1ccc2c(c1)OCCO2	?	-12.4%	-4.8%	-3.5%	-113.0*
CC(C)C(NC(=O)/C=C/c1cccc([N+](=O)[O-])c1)C(C)C	15.5%	1.1%	-4.4%	-1.8%	10.7
CC(C)c1ccc(S(=O)(=O)NCc2nc3cccnc3n2Cc2ccc(F)cc2)cc1	18.0%[46 µM]	·	·	·	·
C=C1CC[C@H](O)C/C1=C/C=C1\CCC[C@]2(C)C([C@H](C)CC[C@@H](O)C(C)(C)O)CC[C@@H]12 (some centres not stated)	·	0.8%	·	·	·
CCOC(=O)c1c(C)[nH]c(CCC(=O)Nc2c(C)cccc2CC)c1C	-8.0%[46 µM]	·	·	·	·
Cc1cccc(NC(=O)Cn2c(=O)n3nc(CCn4nc(C)cc4C)nc3c3ccccc32)c1	5.7%	14.1µM*	-23.6%	0.3%	43.4
CCn1c(SCC(=O)NC(=O)NCc2ccco2)nc2sc(C)c(C)c2c1=O	?	8.91µM*	?	-14.6%	23.0
Cc1ccc(C(=O)N2CC(C)OC(C)C2)c(Cl)c1 (configuration not stated)	13.3%	?	15.8µM*	4.7%	4.8
COc1ccc(-c2cc(C(=O)Nc3cccc(O)c3)on2)cc1OC	-3.8%[46 µM]	·	·	·	·
O=C(CSc1nncs1)N1c2ccccc2Sc2ccccc21	0.2%	10µM*	-7.6%	-2.6%	-18.4
CS(=O)(=O)Nc1ccc(Nc2c3ccccc3nc3ccccc23)cc1	·	6.5%[13.5 µM]	-13.4%	-3.4%[11.4 µM]	·
CCOC(=O)C1C2C=CC3(CN(Cc4ccccc4)C(=O)C13)O2 (configuration not stated)	15.4%[46 µM]	0.4%	·	·	·
CC(NC(=O)Cc1ccccc1)c1ccc(F)cc1 (configuration not stated)	1.4%	15.8%	-29.2%	-1.4%	-17.9
COc1ccc(CNC(=O)CSCc2ccc(C)cc2)c(OC)c1	5.2%[46 µM]	·	·	·	·
O=S(=O)(NCC(c1ccccc1)N1CCNCC1)c1ccc(Cl)cc1 (configuration not stated)	0.6%	8.91µM*	-17.9%	-18.0%	-19.2

Compound activity (PubChem)
